Experimental data taken from PubChem BioAssay AID1508600 (Functional Genomics Laboratory (NCATS/FGL), 2020).
The whole screen tested about 53,000 sequences, of which about 3,700 (7%) were called active.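 How the source made its calls: active means gene knockdowns whose robust z-score for IL-1 alpha signal is at least 2 or at most -2, so actives lie on both sides; inactive means the rest.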 Many of the other results were omitted from the sample, so actives are more common in it than they were.

assay: Components of the Cytosolic LPS Sensing Pathway: Gene Identification via Genome-wide siRNA Screen; settings: RAW264.7 macrophages, IL-1a HTRF, actives lie on both sides, screened at 100 nM (by protocol), cells primed 5 h with Pam3CSK4 first;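 further: robust z of the log signal after scaling to non-targeting control siRNA wells of the plate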
Outline: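 Knockdown: 100 nM siRNA, 48h, RAW264.7. Stimulation: Pam3CSK4 5 h, then LipidA via TransIT-TKO 24 h. Output: supernatant IL-1a HTRF, negative-control-normalized, log robust z-score; viability by CellTiter-Glo.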

Sequence	z-score
CCUGUGAAGUAUAACAUCGTT against Fam234b	-0.722 (inactive)
GCAGGAGUUUAUCAGAGGATT against Prim2	-1.64 (inactive)
GGAAUUCAUCUGUGGUCUCTT against Trim50	-0.559 (inactive)
GGCCAAGAAAAUCCUGUGGTT against Mfsd5	-2.71 (active)
CCAUGUCUUGAACUUGGAUTT against Tsks	0.793 (inactive)
GGGUGAAGAUUCUCUACAATT against Dctn3	-0.621 (inactive)
GCCUCAGUUAUUUAAUGAATT against Mpp3	-0.414 (inactive)
GGUACACCAAGGCUUGCUATT against Coq8b	-0.343 (inactive)
GGAGAAAUCCCUUCACGGUTT against Mas1	0.449 (inactive)
GGAGCUGGUGGAUCUGAAGTT against Ubfd1	1.26 (inactive)
CCUUCAGUGCUGUAGUGUATT against Rasl10b	0.37 (inactive)
GGCAAGACUAUGAAUAUAATT against Ufsp2	-0.486 (inactive)
GGAGUUCCAGCAGCUCUAUTT against Vsnl1	0.741 (inactive)
GGAGCUCUGUGAAUCUCUUTT against Ska1	-0.796 (inactive)
GGAGGAGAGGAGAAUAGCATT against Atp5k	-0.586 (inactive)
CCCGAGAAUACACCAUCAATT against Rpl31	0.347 (inactive)
GGAAUGAAAGUUCCACUAUTT against Emcn	-0.633 (inactive)
CCAUUAUUGGCCCAUGCUCTT against Babam1	-2.75 (active)
GCUACUCCUUAGAACACGGTT against Spry1	0.839 (inactive)
GGAAGUUACUGUUGAGUAGTT against Olfr114	0.209 (inactive)
GCUGGAAGAUAGUGCUUUUTT against Itpr1	5.23 (active)
GGAUUCAUCAUCUACCCGGTT against C1ql4	-1.08 (inactive)
GGUCAGAAGAGAUCAAAAGTT against Ttc23	-0.0386 (inactive)
GCGAAUCUUGCUUCUGACCTT against H4c8	-2.13 (active)
GGAAGAACCACCACAAACUTT against Cstdc2	-0.0281 (inactive)
GCUAUCCAGAUUGGUGUUATT against Tatdn1	1.7 (inactive)
UCACCAUCUUGAAGAUUCGTT against Olfr486	-0.792 (inactive)
CGAGUGUGAGCUACAGCGUTT against Agrn	2.74 (active)
GGUCGACAGAUCAAGCCUUTT against Psmb3	-2.18 (active)
GGACAUCUUUUCAAACGUGTT against Acap1	-1.09 (inactive)
